In PubChem BioAssay (EPA / NIEHS) one finds outcome and AC50 data, which are given here for three compounds.

Activity calls are given as the source filed them. Rule for the calls: active = hit-call score of the fitted dose curve at least 0.9, where 1 is the maximum; inactive = score below 0.9.

Holding throughout (conditions): mRNA level, 48 h; actives raise or lower the signal
Read-out in one assay: BCL2L11 (gene 10018)
The assay is described as follows: LTEA_HepaRG_BCL2L11: Life Technologies and Expression Analysis (LTEA) Assay for Bcl-2 (BCL2L11) gene using HepaRG (AID 2283473). Put shortly: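 HepaRG, 48 h exposure, 8-pt half-log series from 100 uM in 0.5% DMSO, duplicates; qRT-PCR (Fluidigm TaqMan) for BCL2L11, housekeeping-normalized; bidirectional curve fit relative to DMSO baseline.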

Read-out in assay [1]: Apolipoprotein A-V (APOA5) gene, APOA5 (gene 116519)
The assay is described as follows: LTEA_HepaRG_APOA5: Life Technologies and Expression Analysis (LTEA) Assay for Apolipoprotein A-V (APOA5) gene using HepaRG (AID 2283474). Put shortly: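 HepaRG, 48 h chemical exposure in serum-free induction medium, 8-pt half-log series (top 100 uM), 0.5% DMSO vehicle, duplicates. Readout: APOA5 mRNA by qRT-PCR, housekeeping-normalized; bidirectional fit vs DMSO baseline.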

Read-out in assay [2]: Apoptosis regulator Bcl-2 (Homo sapiens) (UniProt P10415)
The assay is described as follows: LTEA_HepaRG_BCL2: Life Technologies and Expression Analysis (LTEA) Assay for Bcl-2 gene using HepaRG (AID 2283475). Summed up: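 qRT-PCR of BCL2 transcript, normalized to three housekeeping genes (ACTB, GAPDH, POLR2A), after 48 h chemical exposure of HepaRG cells; concentrations top 100 uM with half-log dilutions, 0.5% DMSO vehicle, duplicates; changes up or down fitted relative to vehicle.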

Read-out in assay [3]: Bcl-2 (BID) gene, BID (gene 637)
The assay is described as follows: LTEA_HepaRG_BID: Life Technologies and Expression Analysis (LTEA) Assay for Bcl-2 (BID) gene using HepaRG (AID 2283476). Summed up: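 Duplicate 48 h treatments of HepaRG cells in serum-free induction medium spanned 100 uM downward in half-log steps, 0.5% DMSO. Transcript change quantified by qRT-PCR against three housekeeping genes, fitted up or down versus DMSO.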

Read-out in the next assay: Caspase-3 (Homo sapiens) (UniProt P42574)
The assay is described as follows: LTEA_HepaRG_CASP3: Life Technologies and Expression Analysis (LTEA) Assay for cysteine-aspartic acid protease (CASP3) using HepaRG (AID 2283477). Put shortly: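 HepaRG, 48 h exposure, 8 conc. (top 100 uM, half-log steps, duplicate), 0.5% DMSO vehicle; qRT-PCR of CASP3 transcript, housekeeping-normalised (ACTB/GAPDH/POLR2A); bidirectional curve fit vs DMSO baseline.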

Read-out in assay [4]: Cytochrome P450 (CYP24A1), CYP24A1 (gene 1591)
The assay is described as follows: LTEA_HepaRG_CYP24A1: Life Technologies and Expression Analysis (LTEA) Assay for Cytochrome P450 (CYP24A1) using HepaRG (AID 2283478). Summed up: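 qRT-PCR read-out: CYP24A1 transcript levels normalized to three housekeeping genes, bidirectional curve fits against 0.5% DMSO baseline. Human HepaRG cells treated 48 h with chemicals at eight concentrations from 100 uM in half-log steps.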

Read-out in assay [5]: Cytochrome P450 (CYP1A2), CYP1A2 (gene 1544)
The assay is described as follows: LTEA_HepaRG_CYP1A2: Life Technologies and Expression Analysis (LTEA) Assay for Cytochrome P450 (CYP1A2) using HepaRG (AID 2283479). Put shortly:
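HepaRG, 48 h exposure, top 100 uM, half-log 8-pt, 0.5% DMSO vehicle, duplicates. Readout: TaqMan qRT-PCR of CYP1A2 mRNA, housekeeping-normalized (ACTB/GAPDH/POLR2A). Gain/loss fit relative to DMSO baseline.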

Read-out in assay [6]: cysteine-aspartic acid protease (CASP8), CASP8 (gene 841)
The assay is described as follows: LTEA_HepaRG_CASP8: Life Technologies and Expression Analysis (LTEA) Assay for cysteine-aspartic acid protease (CASP8) using HepaRG (AID 2283480). Summed up:
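Concentration-response in duplicate up to 100 uM (half-log steps, 0.5% DMSO) on differentiated HepaRG cultures for 48 h. Expression change of CASP8 mRNA is determined by TaqMan qRT-PCR with housekeeping-gene normalization.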

Read-out in assay [7]: Cytochrome P450 (CYP2B6), CYP2B6 (gene 1555)
The assay is described as follows: LTEA_HepaRG_CYP2B6: Life Technologies and Expression Analysis (LTEA) Assay for Cytochrome P450 (CYP2B6) using HepaRG (AID 2283481). Summed up:
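Read-out is CYP2B6 mRNA by TaqMan qRT-PCR, normalized to three housekeeping genes and fitted bidirectionally against 0.5% DMSO baseline. Human HepaRG cells received test chemicals for 48 h, top concentration 100 uM, half-log dilutions.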

Read-out in assay [8]: Cytochrome P450 2C19 (Homo sapiens) (UniProt P33261)
The assay is described as follows: LTEA_HepaRG_CYP2C19: Life Technologies and Expression Analysis (LTEA) Assay for CYP2C19 using HepaRG (AID 2283482). Put shortly:
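HepaRG, 48 h chemical exposure, 8-pt half-log series from 100 uM in 0.5% DMSO, duplicates. Readout: CYP2C19 mRNA by TaqMan qRT-PCR, housekeeping-normalized. Bidirectional fit vs DMSO baseline; phenobarbital 1mM as induction control.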

Read-out in a further assay: CYP2C8 (gene 1558)
The assay is described as follows: LTEA_HepaRG_CYP2C8: Life Technologies and Expression Analysis (LTEA) Assay for CYP2C8 using HepaRG (AID 2283483). Put shortly: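 This is a transcriptional endpoint in HepaRG cultures: 48 h exposure, highest concentration 100 uM. CYP2C8 mRNA is quantified by TaqMan qRT-PCR.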

Read-out in the next assay: CYP2C9 (gene 1559)
The assay is described as follows: LTEA_HepaRG_CYP2C9: Life Technologies and Expression Analysis (LTEA) Assay for CYP2C9 using HepaRG (AID 2283484). Summed up:
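Eight-point concentration-response (highest 100 uM, half-log dilutions) in HepaRG cells for 48 h; CYP2C9 expression by qRT-PCR normalized to ACTB, GAPDH, POLR2A. Bidirectional fit, DMSO baseline.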

Read-out in another assay: CYP2E1 (gene 1571)
The assay is described as follows: LTEA_HepaRG_CYP2E1: Life Technologies and Expression Analysis (LTEA) Assay for CYP2E1 using HepaRG (AID 2283485). Put shortly:
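CYP2E1 transcript measured by Fluidigm qRT-PCR against three housekeeping genes in human HepaRG cells treated 48 h (top 100 uM, half-log steps, 0.5% DMSO vehicle). Gain or loss fitted relative to DMSO baseline.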

Read-out in the next assay: CYP4A11 (gene 1579)
The assay is described as follows: LTEA_HepaRG_CYP4A11: Life Technologies and Expression Analysis (LTEA) Assay for CYP4A11 using HepaRG (AID 2283486). Summed up: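 CYP4A11 transcript levels were quantified by TaqMan qRT-PCR after HepaRG human liver cells were treated for 48 hours with test chemicals (top 100 uM, half-log dilutions, 0.5% DMSO). Gain or loss of signal was fitted relative to DMSO.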

Read-out in assay [9]: DNA damage-inducible transcript 3 (DDIT3), DDIT3 (gene 1649)
The assay is described as follows: LTEA_HepaRG_DDIT3: Life Technologies and Expression Analysis (LTEA) Assay for DNA damage-inducible transcript 3 (DDIT3) using HepaRG (AID 2283488). Put shortly:
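DDIT3 transcript was quantified by qRT-PCR with ACTB/GAPDH/POLR2A normalization after 48 h chemical treatment of differentiated HepaRG cells in 0.5% DMSO. Dosing was eight-point, half-log, top 100 uM, duplicate wells. Curves fitted bidirectionally versus DMSO.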

Read-out in assay [10]: Pro-epidermal growth factor (Homo sapiens) (UniProt P01133)
The assay is described as follows: LTEA_HepaRG_EGF: Life Technologies and Expression Analysis (LTEA) Assay for Epidermal growth factor (EGF) using HepaRG (AID 2283489). Put shortly: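 qRT-PCR readout of EGF transcript after 48 h chemical exposure of HepaRG cells; eight concentrations from 100 uM down in half-log steps, duplicate wells, 0.5% DMSO vehicle. Bidirectional curve fitting against DMSO baseline.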

Read-out in assay [11]: Early growth response protein 1 (EGR1) transcription factor, EGR1 (gene 1958)
The assay is described as follows: LTEA_HepaRG_EGR1: Life Technologies and Expression Analysis (LTEA) Assay for Early growth response protein 1 (EGR1) transcription factor using HepaRG (AID 2283490). Put shortly:
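EGR1 expression change in human HepaRG after 48 h chemical exposure, assessed by housekeeping-normalized qRT-PCR; concentration-response up to 100 uM, fitted in both directions against DMSO controls.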

Read-out in assay [12]: Ezrin (EZR), EZR (gene 7430)
The assay is described as follows: LTEA_HepaRG_EZR: Life Technologies and Expression Analysis (LTEA) Assay for Ezrin (EZR) using HepaRG (AID 2283491). Put shortly:
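Differentiated human HepaRG cells, 48 h after plating, were exposed in serum-free induction medium for 48 hours to eight half-log concentrations up to 100 uM in 0.5% DMSO. EZR mRNA was measured by TaqMan qRT-PCR, normalized to ACTB, GAPDH and POLR2A, and fitted bidirectionally against DMSO.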

Read-out in assay [13]: Cytochrome P450 3A7 (Homo sapiens) (UniProt P24462)
The assay is described as follows: LTEA_HepaRG_CYP3A7: Life Technologies and Expression Analysis (LTEA) Assay for CYP3A7 using HepaRG (AID 2283492). Summed up: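 CYP3A7 transcript levels were read by TaqMan qRT-PCR on Fluidigm arrays after 48 h chemical exposure of human HepaRG cells, with housekeeping-gene normalisation. Eight half-log concentrations up to 100 uM in 0.5% DMSO were tested in duplicate.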

Apoptosis regulator Bcl-2 (Homo sapiens), sequence (P10415 whole entry, looked up): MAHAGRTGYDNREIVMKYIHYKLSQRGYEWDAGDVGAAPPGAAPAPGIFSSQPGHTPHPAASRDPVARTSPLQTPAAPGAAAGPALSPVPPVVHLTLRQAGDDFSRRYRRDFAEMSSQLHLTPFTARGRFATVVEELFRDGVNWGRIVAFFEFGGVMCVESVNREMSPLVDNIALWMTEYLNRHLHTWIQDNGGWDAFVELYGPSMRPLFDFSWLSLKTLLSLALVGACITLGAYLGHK
Cytochrome P450 2C19 (Homo sapiens), sequence (P33261 whole entry, looked up): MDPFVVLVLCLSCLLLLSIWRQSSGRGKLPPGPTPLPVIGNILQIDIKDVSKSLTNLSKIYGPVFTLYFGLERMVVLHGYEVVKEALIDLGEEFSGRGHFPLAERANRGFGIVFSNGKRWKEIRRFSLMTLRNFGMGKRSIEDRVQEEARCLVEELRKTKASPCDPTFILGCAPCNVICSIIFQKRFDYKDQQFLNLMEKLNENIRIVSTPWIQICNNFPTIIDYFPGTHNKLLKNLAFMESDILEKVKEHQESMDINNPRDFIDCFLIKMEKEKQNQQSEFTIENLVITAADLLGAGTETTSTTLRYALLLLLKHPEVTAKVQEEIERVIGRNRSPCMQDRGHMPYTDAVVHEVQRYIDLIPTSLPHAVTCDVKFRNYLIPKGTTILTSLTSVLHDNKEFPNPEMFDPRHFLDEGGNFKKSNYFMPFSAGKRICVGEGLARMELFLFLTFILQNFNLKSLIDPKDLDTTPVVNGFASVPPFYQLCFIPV
Cytochrome P450 3A7 (Homo sapiens), sequence (P24462 whole entry, looked up): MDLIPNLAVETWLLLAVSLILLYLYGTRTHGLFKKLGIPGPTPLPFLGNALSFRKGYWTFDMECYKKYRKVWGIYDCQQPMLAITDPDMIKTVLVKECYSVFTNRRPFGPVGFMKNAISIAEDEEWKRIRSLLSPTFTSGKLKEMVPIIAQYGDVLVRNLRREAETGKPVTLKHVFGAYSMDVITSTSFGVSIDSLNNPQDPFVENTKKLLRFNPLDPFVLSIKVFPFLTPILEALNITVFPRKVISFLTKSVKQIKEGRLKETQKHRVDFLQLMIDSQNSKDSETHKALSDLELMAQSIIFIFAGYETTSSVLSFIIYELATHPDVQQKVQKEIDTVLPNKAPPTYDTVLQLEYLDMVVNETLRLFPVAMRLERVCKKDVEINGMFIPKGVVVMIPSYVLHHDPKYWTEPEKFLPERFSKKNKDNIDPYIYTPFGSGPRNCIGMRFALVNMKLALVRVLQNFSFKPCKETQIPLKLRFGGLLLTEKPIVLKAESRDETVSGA
Caspase-3 (Homo sapiens), sequence (P42574 whole entry, looked up): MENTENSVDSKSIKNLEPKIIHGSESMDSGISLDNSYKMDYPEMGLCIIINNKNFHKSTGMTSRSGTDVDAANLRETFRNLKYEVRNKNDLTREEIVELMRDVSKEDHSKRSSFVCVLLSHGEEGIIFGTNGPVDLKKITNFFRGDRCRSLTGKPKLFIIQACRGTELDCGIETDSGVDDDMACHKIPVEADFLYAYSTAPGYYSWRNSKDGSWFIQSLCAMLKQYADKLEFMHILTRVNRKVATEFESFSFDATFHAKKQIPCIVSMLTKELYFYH

In the case of `CCCCOC(=O)c1ccccc1C(=O)OCc1ccccc1`, the outcome (in the assay with BCL2L11 (gene 10018); in assay [1]; in assay [2]; in assay [3]; in the assay with Caspase-3 (Homo sapiens); in [4]) was inactive. Moreover, the compound was classed as inactive (in assay [6]; in assay [7]; in assay [8]; in the assay with CYP2C8 (gene 1558); in the assay with CYP2C9 (gene 1559); with CYP2E1 (gene 1571)). The call (with CYP4A11 (gene 1579); in [9]; in assay [10]; in [11]; in assay [12]; in [13]) was inactive. For the same compound, in assay [5], the concentration at half-maximal activity (AC50) – broadly, the concentration giving half of the maximal activity seen – is 15.5 µM (active).
Turning to `COC(=O)c1ccccc1N`, the outcome (with BCL2L11 (gene 10018); in [1]; in assay [2]; in assay [3]; with Caspase-3 (Homo sapiens); in [4]) was inactive. The result (in assay [5]; in [6]; in assay [7]; in [8]; with CYP2C8 (gene 1558); with CYP2C9 (gene 1559)) was inactive. The compound was called inactive (with CYP2E1 (gene 1571); with CYP4A11 (gene 1579); in assay [9]; in [10]; in [11]; in assay [12]). In [13], the result was inactive.
On to `Cc1ccc(N)c(N)c1`, for which the call (with BCL2L11 (gene 10018); in assay [1]; in assay [2]; in assay [3]; with Caspase-3 (Homo sapiens); in assay [4]) was inactive. For the same compound, the compound was classed as inactive (in assay [6]; in assay [8]; with CYP2C8 (gene 1558); in the assay with CYP2C9 (gene 1559); in the assay with CYP4A11 (gene 1579); in [9]). In addition, the outcome in assay [10], in assay [11] and in [12] was inactive. For the same compound, the half-maximal activity concentration (AC50) in [5] is 38.3 µM (active); in [7], 50 µM (active); in the assay with CYP2E1 (gene 1571) it was 50 µM (active); in assay [13], 35.9 µM (active).
